The values below come from PubChem BioAssay AID743398 (Broad Institute, 2014).

Each structure is given as a SMILES string. The campaign covered roughly 300,000 compounds. About 3,600 (1.2%) were called active. Rule as the data show it: active = activation above about 30% (passing the limit was not always enough); inconclusive = no clear call, values can overlap the other calls. Many of the other results were omitted from the sample, so actives are more common in it than they were. Where a SMILES comes first, the peptide text is derived from it. [ ]: non-standard residue; d: D form. The star is where a group is joined. PhAc = O=C(Cc1ccccc1)*

The test in a line: activation of beta-catenin signaling reporter – cell-based, plate reader, single point, primary screen (AID 743398).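 Also: 0% = neutral control wells and 100% = positive control wells.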 The conditions noted are these: Wnt/beta-catenin reporter cell assay, activator, at 9.35 µM, stronger effect = higher value.
`Cc1ccc(C(=O)N/C(=C/c2cccs2)C(=O)NCC2CCCO2)cc1` (stereo unspecified): the activation was -12.8% (inactive). With `Cn1cccc1C(=O)OCC(=O)NCCc1ccccc1` the figure was 15.6% (inactive). Take `CC(C)c1ccc(/C=C/C(=O)NCCCN2CCOCC2)cc1`: the activation was -3.21% (inactive). Turning to `COC(=O)c1c(-c2ccc(OC)cc2)c2c(c3c4ccccc4n(S(=O)(=O)c4ccc(C)cc4)c13)C(=O)N(C)C2`, the activation was -6.59% (inactive). For `CCc1c(C)nc2cc(C)[nH]n2c1=O` the value was -2.02% (inactive). Regarding `Cc1nc(NC(=O)C(C)(C)C)sc1[N+](=O)[O-]`, the activation was -2.63% (inactive). With `Cc1nc(C)c(-c2csc(NCCc3ccccc3)n2)s1` the figure was 10.9% (inactive). In the case of `COC(=O)c1cc2c(c3c4cc(F)ccc4n(S(=O)(=O)c4ccccc4)c13)C(=O)N(Cc1ccccc1OC)C2`, the activation was -6.32% (inactive). Consider `CS(=O)(=O)N1CCc2nc(-c3ccccc3)sc2C1`, for which the activation is 35.7% (active). With `CC(=O)c1ccc(-c2cnc3c(NC=O)cc(-c4cccc(NS(C)(=O)=O)c4)cn23)cc1` the figure was 1.57% (inactive); with `O=C(NCCC1=CCCCC1)c1ccc(Cl)c([N+](=O)[O-])c1`, 12.3% (inactive); with `C#CCN(C[C@@H]1[C@@H](OC(=O)NC2CC2)[C@@H](OC(=O)NC2CC2)Cn2c(=O)ccc(=O)n21)S(=O)(=O)c1ccc(C)cc1`, -2.83% (inactive). Take `O=C(/C(=C/c1cccc(Cl)c1)c1nc2ccccc2[nH]1)c1ccccc1`: the activation is 27.7% (inactive). With `COc1ccc(OCc2cc(C(=O)NCC3(C)COC3)no2)c(Cl)c1` the figure was 7.69% (inactive); with `Cc1ccc(C(=O)CSc2nnc(Cn3nnc4ccccc43)n2C)cc1`, -0.352% (inactive); with `O=C(CSc1ccc([N+](=O)[O-])cn1)Nc1ccc(N2CCOCC2)cc1`, 34.8% (active). For `COc1cc2ccccc2cc1C(=O)Nc1ccncc1` the value was 11.7% (inactive). Turning to `O=S(=O)(Nc1ccc2nc(N3CCOCC3)sc2c1)c1ccccc1`, the activation is 29.3% (inactive). For `COc1ccc(C2OC(CCc3ccccc3)Cc3[nH]c(=S)[nH]c(=O)c32)cc1` (stereo unspecified) the value was -4.52% (inactive). With `COCc1cc(N2CCN(C(=O)OC(C)(C)C)C[C@@H]2C)ccc1N1CCN(Cc2ccccc2)[C@H](C)C1` the figure was -6.08% (inactive); with `CCCc1cc(C(=O)Nc2ccc(Cl)cn2)cs1`, 39.5% (active). For `CN(Cc1ccccc1)C(=O)CCC1CCN(C(=O)c2ccco2)CC1` the value was -3.66% (inactive); for `COc1cc(NC(=O)C2=C(C)OCCS2)c(Cl)cc1C(=O)NCCCN1CCCC(C)C1` (stereo unspecified), 2.04% (inactive); for `CC(C)C[C@@H](NC(=O)[C@H]1CCCN1C(=O)Cc1ccccc1)C(N)=O` (PhAc-[dP]-[dL]-NH2), 0.192% (inactive). As to `O=S(=O)(NCc1ccccn1)c1ccc(Br)s1`, the activation was -6.83% (inactive). With `CCN(CCn1cccn1)Cc1cn[nH]c1-c1ccc(OC)cc1F` the figure was 33.5% (active); with `COc1ccc(Nc2nnc(C)c3ccccc23)cc1`, 1.79% (inactive); with `COc1ccc(Cc2nc3ccc(C(=O)NCC4CCOCC4)cc3o2)cc1OC`, 7.09% (inactive). Consider `C=CCSc1nc2ccccc2[nH]1`, for which the activation is 0.251% (inactive).

`CN=c1scc(-c2cc(OC)ccc2OC)n1/N=C/c1c(C)[nH]c2ccccc12`: the activation was 68.5% (active).

In the case of `OC(c1ccccc1)c1nc(-c2cnc3ccccc3c2)cs1` (stereo unspecified), the activation is 50.7% (active). With `Cc1ccc(-c2nc(-c3ccncc3)no2)c(C)c1` the figure was 0.571% (inactive); with `Cc1ccc(-c2cn(S(=O)(=O)c3cccc([N+](=O)[O-])c3)nc2N)cc1`, -0.55% (inactive); with `COc1ccc(-c2[nH]ncc2CN(C)Cc2cccnc2)c(F)c1`, 8.31% (inactive).

On to `CC(=O)C1=C(C)N(Cc2ccccc2)C(=S)NC1c1cccc(Br)c1` (stereo unspecified), for which the activation is -4.75% (inactive). With `COc1cccc(-c2nc3cc(C)ccc3o2)c1` the figure was 40.6% (active); with `OC[C@@H]1CN(Cc2ccc(-c3ccccc3)cc2)C[C@H](n2cnc3c(NC4CCCC4)ncnc32)O1`, -4.89% (inactive). Turning to `CC(=O)Nc1cccc(-c2cc(NC=O)c3ncc(-c4ccc(F)c(Cl)c4)n3c2)c1`, the activation was -1.52% (inactive). Regarding `CCOC(=O)[C@]12CCCC=C1N(Cc1cccc3ccccc13)C(=O)[C@H](CC(=O)NCC13CC4CC(CC(C4)C1)C3)C2`, the activation is -3.35% (inactive). Consider `Cc1cccc(-c2noc(-c3ccc(F)cc3)n2)c1`, for which the activation was 51% (active). For `Cc1ccn(CCC(=O)N2c3ccccc3CC2C)n1` (stereo unspecified) the value was -0.727% (inactive); for `CCCNC(=O)C1(C)CCN(Cc2csc(-c3ccc(Cl)cc3)n2)C1` (stereo unspecified), -1.95% (inactive). On to `Cc1cc(C)n2c(Nc3c(C)cccc3C)c(CCc3ccccc3)nc2n1`, for which the activation was -1.15% (inactive). For `COc1cccc(CNC(=O)[C@H]2CCCN2C(=O)[C@H]2CCCN2C(=O)C2CCCCC2)c1` the value was 0.974% (inactive); for `COC(=O)[C@H]1C[C@H](OC(=O)NCc2ccccc2)[C@@]2(O)CN(S(=O)(=O)c3ccc(C)cc3)CC2[C@H]1C(=O)OC` (stereo partly specified), 0.0463% (inactive); for `COc1ccccc1-c1ccc([C@@H]2C[C@H]3[C@H](CON3C)CN2S(=O)(=O)c2cc(Cl)cc(Cl)c2)cc1`, -3.43% (inactive). With `O=C(CSc1nc2ccccc2[nH]1)c1cccs1` the figure was 58.5% (active).

For the molecule `COc1ccc(C(=O)N2CCCCC2c2cc(C(=O)Nc3ccccc3)no2)cc1` (stereo unspecified), the activation is -2.86% (inactive). For `COC(=O)c1ccc(CSc2ccc(S(=O)(=O)N3CCCCC3)cn2)cc1` the value was -0.89% (inactive); for `O=C(Nc1nc2ccc([N+](=O)[O-])cc2s1)c1ccncc1`, 34.4% (active); for `Cc1ccc(Cc2c(-c3ccc(Cl)cc3)nc3c4ccccc4ccn23)cc1`, -0.0465% (inactive).

Take `CNC(=O)c1ccc(CN(C)C(=O)c2cc(C3CC3)nc3c2cnn3C(C)C)cc1`: the activation is 7.06% (inactive).

Regarding `COc1ccc(-c2[nH]ncc2CN(C)Cc2cc(C)[nH]n2)c(F)c1`, the activation is -0.792% (inactive). For `O=C(NCCCN1CCOCC1)c1cc(-c2ccccc2F)no1` the value was 3.67% (inactive); for `CCNc1nc(-c2cc3ccccc3o2)cs1`, 55.9% (active); for `Cc1cccnc1CC(C)NC(=O)c1cc(COc2cncc(Cl)c2)on1` (stereo unspecified), 7.75% (inactive). With `COC(=O)C1=C(C)N(Cc2ccccc2C(F)(F)F)C(=NCC2CC2)NC1c1cccc(Cl)c1` (stereo unspecified) the figure was -1.87% (inactive); with `O=C(Nc1ccc(Cl)c(C(F)(F)F)c1)C1Cc2c(-c3ccccc3Oc3ccccc3)ccnc2O1` (stereo unspecified), -4.6% (inactive). For `COc1cc(N=Cc2c(O)c3ccccc3oc2=O)c(OC)cc1Cl` the value was -0.517% (inactive).

For the molecule `COc1ccccc1OCC(=O)O/N=C(\N)c1ccccn1`, the activation is 55.9% (active). With `C[C@H]([C@@H](O)[C@@H](O)[C@@H](C)C(C)(C)C)[C@H]1CC[C@H]2C3CC[C@H]4C[C@H](OS(=O)(=O)O)[C@@H](OS(=O)(=O)O)C[C@]4(C)[C@H]3CC[C@]12C` (stereo partly specified) the figure was -0.623% (inactive).
